High-throughput results from PubChem BioAssay.
CDK5 inh – blocks human CDK5/p35 kinase activity | Q00535+Q15078 | Recombinant CDK5/p35, ADP-Glo luminescence, 60 min | inhibition, % at 10 µM | 0.01% of 330,000 active | AID 488839;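 active = highest replicate inhibition of at least 50% and at least 75% of replicates reaching 50%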;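 note: plate controls were DMSO neutral control for no effect and GW8510 at 10 µM for full effect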
Rtt109 Vps75 – C. albicans Rtt109 histone acetyltransferase inhibition | AID 540336 | 0.16% of 330,000 active | Q5AAJ8 | purified Rtt109/Vps75, ThioGlo CoA-SH fluorescence, 4 h | inhibition, % at 34.9 µM;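 active = inhibition of at least 50% in every replicate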
esBAF inh – inhibitors of esBAF chromatin remodeling in mouse ES cells. Bmi1-luciferase knock-in reporter, 24 h; 100% = twice the neutral-well signal. reporter increase, % at 12.5 µM. 2% of 350,000 active; in the data active = activation above about 40%;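 note: 0% = median of the plate's neutral control wells and 100% = double that signal; a rise in the Bmi1 reporter signal indicates esBAF inhibition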
SMARCA2 activ – activators of SMARCA2 function. AID 652017. MG213 cells, MMTV-luciferase reporter, dexamethasone, overnight. 1% of 370,000 active. activation, % at 9.1 µM; in the data active = activation above about 7.8%;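 note: 0% = vehicle wells and 100% = reference activator wells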
DYRK1A inh – Dyrk1A (rat) kinase inhibition. inhibition, % at 12.5 µM. ADP-Glo luminescence, NFATc1 peptide. 0.43% of 310,000 active; in the data active = inhibition above about 50%;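 note: plate controls were vehicle with enzyme for no effect and no enzyme for full effect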
dFosB act-1 – activators of mouse delta FosB homodimer. purified delta FosB, TAMRA-CDK5 oligo fluorescence polarization; percent of positive-control signal above neutral wells. 0.99% of 340,000 active. P13346. AID 493131. activation, % at 25 µM;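 active = mean activation above about 17%, with every replicate also reaching it, limit read from the data, passing the limit was not always enough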
Target sequence (P13346 whole entry, looked up): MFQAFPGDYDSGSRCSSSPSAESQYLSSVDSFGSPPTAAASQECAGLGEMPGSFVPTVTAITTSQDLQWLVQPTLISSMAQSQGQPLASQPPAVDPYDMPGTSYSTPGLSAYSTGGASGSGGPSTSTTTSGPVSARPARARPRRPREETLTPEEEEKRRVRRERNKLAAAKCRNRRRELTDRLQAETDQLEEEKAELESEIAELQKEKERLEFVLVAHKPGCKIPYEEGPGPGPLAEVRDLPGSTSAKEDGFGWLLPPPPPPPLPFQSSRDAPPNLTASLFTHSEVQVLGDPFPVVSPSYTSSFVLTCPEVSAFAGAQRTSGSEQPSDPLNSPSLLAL
dFosB act-2 – activators of mouse delta FosB homodimer DNA binding. purified delta FosB, TAMRA-CDK5 oligo fluorescence polarization; normalised: neutral wells 0, positive control 100. 2,400 tested, under 10 active. shares compounds with dFosB act-1. activation, % at 24.9 µM;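 active = highest replicate activation at or above 34% and every replicate reaching that threshold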;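 note: higher polarization means more probe DNA bound by delta FosB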
An asterisk follows results filed as active; . = no result shown. Compounds with a hit are over-represented: about 3.2% of the library has one in this group of screens.

SMILES | CDK5 inh | Rtt109 Vps75 | esBAF inh | SMARCA2 activ | DYRK1A inh | dFosB act-1 | dFosB act-2
C[C@H](NC(=O)OCc1ccccc1)C(=O)NNC(=O)[C@H](Cc1ccccc1)NC(=O)OC(C)(C)C | -1 | -3 | -4 | 1 | 2 | 27* | 2
CC(C)C[C@@H](CN1CCCC1CN1C(=S)NC[C@@H]1Cc1ccc(O)cc1)N1C[C@H](Cc2ccccc2)N(CC2CCCCC2)C1=S (some centres undefined) | 0 | -11 | 6 | 6 | . | 52* | 1
COc1ccc(NC(=O)Nc2ccc(N3CCOCC3)c3nonc23)c(OC)c1 | -3 | 6 | . | 0 | -2 | 26* | 4
Cc1cccc(NS(=O)(=O)c2ccc3c(c2)Cc2cc(S(=O)(=O)Nc4cccc(C)c4C)ccc2-3)c1C | 0 | 1 | . | -4 | 2 | 24* | 1
CCCNC(=O)C[C@H]1C[C@@H]2c3cc(NC(=O)COC)ccc3O[C@@H]2[C@H](CO)O1 | . | . | -3 | . | . | . | .
O=C(CSc1nc(C2CC2)nc2ccccc12)Nc1ccccc1 | 1 | 7 | 10 | 6 | 1 | 36* | -2
Cc1ccc(COc2ccc(/C=N/NC(=O)c3nnn(-c4nonc4N)c3COc3ccc(F)cc3)cc2)cc1 | 0 | -16 | . | 0 | 2 | 48* | 0
O=C(N[C@@H]1CC[C@@H](CC(=O)N2CCN(c3ccccc3)CC2)O[C@H]1CO)c1ccncc1 | . | . | -5 | . | . | . | .
C[C@@H]1CN([C@@H](C)CO)C(=O)Cc2cc(NS(=O)(=O)c3ccc(F)cc3)ccc2O[C@H]1CN(C)S(=O)(=O)c1cn(C)cn1 | . | . | -5 | . | . | . | .
CCn1c(=S)sc2c(=O)n(CC(=O)Nc3ccccc3OC)c(C)nc21 | . | 6 | -8 | 0 | . | -3 | .
Cc1ccc(-c2cc(C(=O)Nc3ccc(S(=O)(=O)N4CC(C)OC(C)C4)cc3)[nH]n2)c(O)c1 (centres undefined) | -1 | -10 | . | -3 | 1 | 42* | 7
Cc1noc(C)c1NC(=O)Nc1ccc2c(c1)C(=O)N([C@@H](C)CO)C[C@H](C)[C@H](CN(C)Cc1ccncc1)OCCCC[C@@H](C)O2 | . | . | -3 | . | . | . | .
O=C(NCc1ccc2c(c1)OCO2)C1CCN(C(=O)Nc2ccc(Cl)cc2)CC1 | -1 | -2 | 0 | -2 | -2 | 20* | 4
CC(OC(=O)c1ccc(NS(=O)(=O)c2ccc3[nH]c(=O)[nH]c3c2)cc1)C(=O)Nc1ccc(Cl)cc1 (centres undefined) | 0 | 20 | . | -3 | 2 | 22* | 7
CCCCc1ccc(NC(=O)CSc2nc3ncccc3[nH]2)cc1 | 1 | 2 | 13 | -2 | -2 | 20* | -1
Cc1cccc(-c2ccc(NC(=O)C3CCN(CC4CC4)CC3)cc2)c1 | 1 | 9 | -10 | -3 | 1 | 0 | .
CC(=O)N1[C@H](CO)[C@@H](c2ccccc2)[C@@H]1CNC(=O)CN1CCOCC1 | . | . | 5 | . | . | . | .
C[C@H]1CN([C@@H](C)CO)C(=O)c2cc(C#CCN(C)C)cnc2O[C@@H]1CN(C)C(=O)NC1CCCC1 | . | . | -7 | . | . | . | .
CC(=O)c1ccc(N(C(=O)CS(=O)CC(=O)Nc2ccc(F)cc2)C(C(=O)NC2CCCCC2)c2cccs2)cc1 (centres undefined) | -1 | -8 | . | 0 | -6 | 20* | 1
CCOc1cc(/C=N/N=C(\N)c2nonc2N)cc(Br)c1OCc1cccc2ccccc12 | 0 | -12 | 12 | 2 | -3 | 41* | 4
CC(C)(C)c1ccc(C(=O)NC(=S)Nc2sc3c(c2C#N)CCC3)cc1 | 0 | -3 | . | -1 | -1 | 6 | .
CCOc1ccccc1NC(=O)Cn1nnc(C(=O)NCCc2ccc(OCC)c(OCC)c2)c1N | . | 3 | 4 | -2 | . | 8 | .
COc1ccc(NC(=O)Nc2ccc3c(c2)C(=O)N([C@@H](C)CO)C[C@@H](C)[C@@H](CN(C)C(=O)Nc2cccc4ccccc24)OCCCC[C@H](C)O3)cc1 | . | . | 0 | . | . | . | .
COc1ccc(NC(=O)Nc2ccc3c(c2)C(=O)N([C@@H](C)CO)C[C@@H](C)[C@@H](CN(C)S(C)(=O)=O)OCCCC[C@@H](C)O3)cc1 | . | . | 3 | . | . | . | .
COc1ccc(/C=C/c2nc(N)nc(-c3ccccc3O)n2)cc1OC | -2 | 6 | . | 0 | -3 | 10 | .
SMILES | CDK5 inh | Rtt109 Vps75 | esBAF inh | SMARCA2 activ | DYRK1A inh | dFosB act-1 | dFosB act-2
CNS(=O)(=O)c1cccc(C(=O)Nc2cccc(Cl)c2)c1 | 1 | 19 | 48* | -2 | 5 | -4 | .
C[C@H](CO)N1C[C@H](C)[C@H](CN(C)Cc2ccc(-c3ccccc3)cc2)Oc2ccc(NC(=O)Nc3cccc4ccccc34)cc2C1=O | . | . | -5 | . | . | . | .
Clc1ccc(OCc2cc(-c3ccccc3)no2)c(Cl)c1 | -3 | -2 | -51 | 7 | 1 | 0 | .
O=C(N/N=C/c1ccc(OC(=O)c2ccc(Br)cc2)cc1)c1ccncc1 | 1 | -10 | -3 | 3 | 4 | 90* | 6
COc1ccc(N2C(=O)CC(NNC(=O)c3ccc(Br)s3)C2=O)cc1 (centres undefined) | -3 | -5 | . | 1 | 7 | 45* | -2
CCOc1ccc(CCN2C(=S)N([C@@H](CC(C)C)CN3CCCC3CN3C(=S)NC[C@@H]3Cc3ccc(O)cc3)C[C@@H]2Cc2ccc(O)cc2)cc1 (some centres undefined) | 0 | -10 | 13 | -2 | . | 51* | 1
COc1cc(NC(=O)COC(=O)c2n[nH]c3ccccc23)c(C)cc1[N+](=O)[O-] | -3 | 0 | 2 | -2 | 11 | 32* | -1
CCCCCCc1nc2ccccc2c(=O)n1N | 0 | 2 | 24 | 3 | -3 | 0 | .
O=C(COc1coc(CN2CCCc3ccccc32)cc1=O)Nc1ccc([N+](=O)[O-])cc1 | 1 | -4 | 6 | -2 | -2 | 28* | 7
Cc1ccc(SCc2c(C(=O)N/N=C/c3ccccc3)nnn2-c2nonc2N)cc1 | 1 | -2 | . | -3 | 0 | 25* | -1
COc1ccccc1CNC(=O)C[C@H]1CC[C@H]2[C@H](COc3ccc(NC(=O)Nc4ccc(F)c(F)c4)cc3C(=O)N2C)O1 | . | . | 7 | . | . | . | .
COc1cccc(S(=O)(=O)Nc2ccc3c(c2)OC[C@H](C)NC[C@@H](C)[C@H](OC)CN(C)C3=O)c1 | . | . | -6 | . | . | . | .
O=C(NNC(=O)c1cc(Br)c(Br)s1)c1csc(N2CCOCC2)n1 | 0 | -9 | . | -1 | 4 | 44* | 1
COc1ccc(S(=O)(=O)N2CCC(C(=O)N[C@@H](C)C(=O)NC3CCCC3)CC2)cc1 | -2 | -3 | -2 | -2 | -3 | 20* | 5
Oc1cccc(/C=C/c2ccc3cccc(O)c3n2)c1 | 0 | -2 | 5 | 3 | -2 | -16 | .
COc1ccc(NC(=S)Nc2ccc3nc(C)c(C)nc3c2)cc1 | -1 | -1 | 3 | -2 | 10 | -9 | .
